Unmarked numbers belong to inactive results. Activity calls are given as the source filed them.

Consider nine compounds from PubChem BioAssay.

The nature of this experiment: budding yeast growth changes without added modifier – OD600, strain BY4716, 24 h, basal condition, primary screen (AID 1173). The conditions noted are these: S. cerevisiae BY4716 growth, OD600, 24 h; higher = more signal, called active from +8 up or from −8 down.
For `[N-]=[N+]=NCc1ccccc1C[C@@]1(C(=O)N2CCCCC2)N=C(c2ccc(OCCCO)cc2)O[C@@H]1c1ccccc1`, the z-score was -0.59.
Under `O=C1O[C@@H](c2ccccc2)[C@@H](c2ccccc2)N2[C@@H](c3ccc(OCCO)cc3)[C@]3(C(=O)Nc4ccccc43)[C@@H](C(=O)O)[C@H]12` stands -0.624; under `CC(CO)N1C(=O)[C@@H]2[C@H]3C(=O)OCC=C[C@H]3OC23C=CCN(C(C)(C)C)C(=O)[C@@H]13` (some centres undefined), 0.0031; under `CN1C(=O)C2C=CC(C(O)c3cccc4ccccc34)N(N3CCCCC3)C2C1=O` (centres undefined), 1.51.
With `CN(C)C(=O)[C@]1(CCS(=O)(=O)c2ccccc2)N=C(c2ccc(OCCCO)cc2)O[C@@H]1c1ccccc1N=[N+]=[N-]` the figure was -0.0799; with `COC(=O)[C@@]1(Cc2ccc(F)cc2)[C@H]2c3cc(C(=O)N4CCCC4)n(CCc4ccc(O)c(O)c4)c3C[C@H]2CN1C(=O)c1ccccc1`, 1.78.
Under `CN(C)CCCNC(=O)[C@@]1(c2ccc([N+](=O)[O-])cc2)CC(=O)N(CC23CC4CC(CC(C4)C2)C3)[C@@H]1c1ccc(CO)cc1I` stands -16.9 (active); under `Cc1cc(C)c(C(O)C2C=CC3C(=O)NC(=O)C3N2Nc2ccc(Cl)cc2Cl)c(C)c1` (centres undefined), -3.83.
On to `COCCOC(=O)N1C(=O)[C@@]2(c3cc(C#CC4=CCCCC4)ccc31)[C@H](c1ccc(OCCO)cc1)N1[C@H](c3ccccc3)[C@H](c3ccccc3)OC(=O)[C@H]1[C@@H]2C(=O)N1CCN(c2ncccn2)CC1`, for which the z-score was 1.7.
